Compounds with a hit are over-represented: about 18% of the library has one in this group of screens.
VDR inhibitor: blocks the human vitamin D receptor | P11473 | VDR-SRC2-3 peptide fluorescence polarization, 2 h | Potency, µM, inactives show max response, negative = inhibition, most hits filed as inhibitors | 0.93% of 400,000 active | AID 504847
Target sequence (P11473 whole entry, looked up): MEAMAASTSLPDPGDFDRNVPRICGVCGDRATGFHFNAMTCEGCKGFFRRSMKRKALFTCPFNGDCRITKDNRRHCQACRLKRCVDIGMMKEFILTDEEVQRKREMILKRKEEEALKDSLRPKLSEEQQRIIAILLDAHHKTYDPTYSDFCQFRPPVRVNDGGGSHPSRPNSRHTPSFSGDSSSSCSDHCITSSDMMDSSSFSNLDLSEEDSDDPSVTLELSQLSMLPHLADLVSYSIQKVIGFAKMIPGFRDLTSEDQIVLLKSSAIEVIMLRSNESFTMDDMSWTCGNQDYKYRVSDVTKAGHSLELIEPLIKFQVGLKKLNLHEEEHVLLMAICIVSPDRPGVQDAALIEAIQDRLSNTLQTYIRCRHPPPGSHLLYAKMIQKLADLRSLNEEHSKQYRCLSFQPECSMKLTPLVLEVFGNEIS
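FP read-out; VDR + SRC2-3 coactivator peptide; 23 nl compound by pintool; 2 h RT incubation; reagents held at 4 deg C, protected from light.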
GCN5L2 inh: GCN5L2 (KAT2A) acetyltransferase inhibition. AID 504327. GCN5L2 HAT assay, ThioGlo1 CoA-SH fluorescence. 0.21% of 390,000 active. Q92830. Potency, µM (series often up to 58.9 µM), without a hit: at the highest dose activity change, negative = inhibition, hits mostly inhibitors
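GCN5L2 (20nM final) in 50mM HEPES, 0.1mM EDTA pH 7.5, 0.01% Tween-20 was preincubated 15 min at room temperature with compound, then given ThioGlo1 (50uM), H3(1-25) peptide (75uM) and acetyl-CoA (70uM); CoA-thiol fluorescence (Ex340/Em540) was read at 0 and 20 min.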
TDP1 inh: TDP1 (human) enzyme inhibition. Q9NUW8. recombinant TDP1, AlphaScreen DNA substrate cleavage. Potency, µM (highest dose often 130 µM), for the others: at the highest dose activity change, negative = inhibition, actives largely listed as inhibitors. 0.28% of 350,000 active; further: nearly all actives have a fitted effect of over 40% in size
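Compounds were preincubated with Tdp1 (1 nM final) for 15 min at room temperature before substrate (15 nM final) started a 5 min reaction; beads (10 ug/ml final) were then added for 10 min before AlphaScreen detection.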
PLK1 PBD inh: PLK1 (human) polo-box domain binding inhibition. P53350. Plk1 PBD binding of FITC phosphopeptide, fluorescence polarization. Potency, µM, for the others: max response, negative = inhibition, actives largely listed as inhibitors. 2.8% of 360,000 active. AID 720504; further: series mostly up to about 57 µM; nearly all actives have a fitted effect of over 65% in size
DT40 TDP1 CPT: DT40-hTDP1 cell growth loss with CPT; chicken DT40 Tdp1-/-;hTDP1 cells + 20 nM CPT, ATP luminescence, 48 h; Potency, µM (series often up to 46.2 µM), inactives show at the highest dose activity change, negative = growth inhibition, most hits filed as inhibitors; 12% of 420,000 active; further: nearly all actives have a fitted effect of over 55% in size
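Cell growth measured by CellTiter-Glo luminescence after a minimum 48 h, 37 C compound exposure with 20 nM CPT in Tdp1-knockout DT40 cells stably expressing hTDP1, seeded 400/well; qHTS titration format.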
DT40 TDP1 no CPT: qHTS for Inhibitors of human tyrosyl-DNA phosphodiesterase 1 (TDP1): qHTS in cells in absence of CPT; DT40 Tdp1-/- hTDP1 cells, no CPT, ATP luminescence, 48 h; Potency, µM (top dose mostly 46.2 µM), for inactives: top-dose activity change, negative = growth inhibition, hits mostly inhibitors; 15% of 420,000 active; further: nearly all actives have a fitted effect of over 55% in size
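Chicken DT40 Tdp1-/- cells complemented with human TDP1, screened without camptothecin (DMSO vehicle only), 400 cells/well. Compounds pin-transferred, cells incubated at 37 °C for at least 48 hr. Growth read as ATP-dependent luminescence (CellTiter-Glo, 30 min at RT).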
An asterisk follows results filed as active; [ ] = remark or other dose. The call rests on the fitted dose curve; in most records, active means well fitted curve in the direction sought with a large enough effect; inconclusive means small, poorly fitted or top-dose-only effect, or another doubt; inactive means no such curve, though single readings can be large; an effect the other way counts as inactive or inconclusive. On the % scale 0 is the no-effect control and ±100 the full control effect; potency means the concentration at half of the fitted maximal effect.

What do the screens show for `CN1CCC(CO)(Cc2ccccc2)CC1`?
VDR inhibitor: 6%; GCN5L2 inh: 10%; TDP1 inh: -6%; PLK1 PBD inh: -5%; DT40 TDP1 CPT: 20%; DT40 TDP1 no CPT: 6%

What do the screens show for `CCC(C)Sc1cc(-c2nc3ccc(C)cn3c2NCc2ccccc2)ccc1OC` (stereo not drawn)?
VDR inhibitor: 3%; PLK1 PBD inh: 0%; DT40 TDP1 CPT: 4.6µM*; DT40 TDP1 no CPT: 4.1µM*

How did COc1ccc(/C=C2\CN(Cc3ccccc3)C/C(=C\c3ccc(OC)c(O)c3)C2=O)cc1O do in these assays?
VDR inhibitor: inconclusive; GCN5L2 inh: -13%; TDP1 inh: 0%; PLK1 PBD inh: -16%; DT40 TDP1 CPT: 5.2µM*; DT40 TDP1 no CPT: 2.1µM*

What do the screens show for `Cc1csc2c(NCCCN3CCOCC3)ncnc12`?
VDR inhibitor: 15%; GCN5L2 inh: -4%; TDP1 inh: -1%; PLK1 PBD inh: 1%; DT40 TDP1 CPT: 6%; DT40 TDP1 no CPT: 1%

How did CCOc1cc(/C=C2/SC(=S)N(CC3CCCO3)C2=O)ccc1O (stereo not drawn) do in these assays?
VDR inhibitor: -10%; GCN5L2 inh: 0%; TDP1 inh: 0%; PLK1 PBD inh: 9%; DT40 TDP1 CPT: inconclusive; DT40 TDP1 no CPT: 23µM*

Results for COc1ccccc1N1CCN(C(=O)c2ccc3c(c2)CCN3S(=O)(=O)c2ccccc2)CC1 ?
VDR inhibitor: 8%; GCN5L2 inh: -10%; TDP1 inh: 5%; PLK1 PBD inh: -8%; DT40 TDP1 CPT: 8.2µM*; DT40 TDP1 no CPT: 2.9µM*

What do the screens show for `OC(c1ccc2c(c1)CN(Cc1cccn1-c1cccnc1)CCO2)C1CCCCC1` (stereo not drawn)?
DT40 TDP1 CPT: inconclusive; DT40 TDP1 no CPT: -29%

Results for COc1ccc(S(=O)(=O)N2CCC(c3cc(-c4cccc5ccccc45)n[nH]3)CC2)cc1 ?
VDR inhibitor: 6%; GCN5L2 inh: -9%; TDP1 inh: 5%; PLK1 PBD inh: -3%; DT40 TDP1 CPT: inconclusive; DT40 TDP1 no CPT: inconclusive

What do the screens show for `COc1ccccc1OCC(=O)Nc1oc(-c2ccccc2)c(-c2ccccc2)c1C#N`?
VDR inhibitor: -9%; GCN5L2 inh: -3%; TDP1 inh: 3%; PLK1 PBD inh: -14%; DT40 TDP1 CPT: -1%; DT40 TDP1 no CPT: -20%

Results for CCCC[C@]12Cc3cc(OC)c(OC)cc3C(O1)C1=C(O2)C(=O)c2ccccc2C1=O ?
GCN5L2 inh: 3%[12.7 µM]

How did C(=C\c1ccnc2ccccc12)/c1cccnc1 do in these assays?
DT40 TDP1 CPT: inconclusive; DT40 TDP1 no CPT: 13µM*

What do the screens show for `CCC(C)Sc1ccc([C@@H]2[C@H]3C(=O)N(CC)C(=O)[C@H]3[C@]3(C(=O)OC)CCCN23)cc1OC` (stereo partly drawn)?
VDR inhibitor: -14%; GCN5L2 inh: -29%; TDP1 inh: 6%; PLK1 PBD inh: -4%; DT40 TDP1 CPT: 23µM*; DT40 TDP1 no CPT: 23µM*

What do the screens show for `Cc1nc(-c2ccccn2)nc(N(C)c2ccccc2)c1Cl`?
VDR inhibitor: 0%; GCN5L2 inh: -2%; PLK1 PBD inh: -7%; DT40 TDP1 CPT: 2.6µM*; DT40 TDP1 no CPT: 2.6µM*

How did COc1ccc(Nc2nc(N3CCCCC3)nc3ccccc23)c(OC)c1 do in these assays?
VDR inhibitor: 3%; GCN5L2 inh: -8%; PLK1 PBD inh: -4%; DT40 TDP1 CPT: inconclusive; DT40 TDP1 no CPT: inconclusive

Results for Cn1c(Cc2ccccc2)nnc1SCC(=O)N1CCN(c2ccccc2)CC1 ?
VDR inhibitor: -7%; GCN5L2 inh: 2%; TDP1 inh: 4%; PLK1 PBD inh: -1%; DT40 TDP1 CPT: inconclusive; DT40 TDP1 no CPT: -23%

How did Cc1cccc(NC(=O)NC2CCCCCCC2)c1 do in these assays?
VDR inhibitor: 8%; GCN5L2 inh: -6%; TDP1 inh: -4%; PLK1 PBD inh: -4%; DT40 TDP1 CPT: 4%; DT40 TDP1 no CPT: -7%

How did COCCCN1C(=O)c2ccc(C(=O)NCCc3ccccc3)cc2C1=O do in these assays?
VDR inhibitor: -2%; GCN5L2 inh: -8%; PLK1 PBD inh: 0%; DT40 TDP1 CPT: 3%; DT40 TDP1 no CPT: -1%

What do the screens show for `CCOc1ccc(CCN2C(=O)C(=O)N([C@@H](CC(C)C)CN3CCC[C@H]3CN3C(=O)C(=O)NC[C@@H]3Cc3ccccc3)C[C@@H]2Cc2ccccc2)cc1`?
PLK1 PBD inh: -13%; DT40 TDP1 CPT: 16µM*; DT40 TDP1 no CPT: 16µM*

Results for O=C(N[C@@H](Cc1ccccc1)C(=O)O)c1ccc(C(F)(F)F)cc1 ?
VDR inhibitor: -7%; GCN5L2 inh: 3%; TDP1 inh: 5%; PLK1 PBD inh: -3%; DT40 TDP1 CPT: -2%; DT40 TDP1 no CPT: -5%

How did O=C(CCCN1C(=O)/C(=C/c2ccccc2Cl)SC1=S)Nc1cccnc1 do in these assays?
VDR inhibitor: -6%; GCN5L2 inh: 5%; TDP1 inh: 11%; PLK1 PBD inh: -10%; DT40 TDP1 CPT: 4.6µM*; DT40 TDP1 no CPT: 16µM*

Results for CS(=O)(=O)Nc1ccccc1C(=O)Nc1cc(Cl)cc(Cl)c1 ?
VDR inhibitor: 11%; GCN5L2 inh: -1%; TDP1 inh: -2%; PLK1 PBD inh: -9%; DT40 TDP1 CPT: 18µM*; DT40 TDP1 no CPT: 18µM*

What do the screens show for `COc1ccc2nc(Cl)c(C=O)c(N3CCOCC3)c2c1`?
PLK1 PBD inh: -7%; DT40 TDP1 CPT: inconclusive; DT40 TDP1 no CPT: 15µM*

How did O=C(CSCn1nnc2c(=O)[nH]c(Cc3ccc(F)cc3)nc21)Nc1cccc(C(F)(F)F)c1 do in these assays?
VDR inhibitor: 6%; GCN5L2 inh: -8%; TDP1 inh: 9%; DT40 TDP1 CPT: inconclusive; DT40 TDP1 no CPT: inconclusive

How did FC(F)(F)c1cccc(N2CCCCC2)c1 do in these assays?
PLK1 PBD inh: -1%; DT40 TDP1 CPT: -19%; DT40 TDP1 no CPT: -4%

What do the screens show for `CN(CC(=O)Nc1ccc(F)cc1)CC(=O)N1CCCC1`?
VDR inhibitor: -5%; GCN5L2 inh: -2%; TDP1 inh: 0%; PLK1 PBD inh: -14%; DT40 TDP1 CPT: -2%; DT40 TDP1 no CPT: -24%

Bioassay records: PubChem, National Center for Advancing Translational Sciences (NCATS)
